Test results published in PubChem BioAssay (EPA / NIEHS).
Calls of active or inactive are those of the source. How the source made its calls: active means hit-call score of the fitted dose curve at least 0.9, where 1 is the maximum; inactive means score below 0.9.

Read-out: Lipase C (LIPC), LIPC (gene 3990)
Assay: LTEA_HepaRG_LIPC: Life Technologies and Expression Analysis (LTEA) Assay for Lipase C (LIPC) using HepaRG (AID 2283514)
Details: mRNA level, 48 h; actives raise or lower the signal
Protocol: LTEA_HepaRG is a cell based, multiplexed-readout assay that uses HepaRG, a human liver cell line, with measurements taken at 48 hours after chemical dosing on a 96-well plate.LTEA_HepaRG_LIPC is one of 102 assay component(s) measured in the LTEA HepaRG cell culture assay. It is a marker of Steatosis.Data from the assay component LTEA_HepaRG_LIPC was analyzed into 1 endpoint. This assay endpoint, LTEA_HepaRG_LIPC, was analyzed with bidirectional fitting relative to DMSO as the negative control and baseline of activity. Using a type of inducible reporter, measures of mRNA induction for gain or loss-of-signal activity can be used to understand regulation of transcription factor activity. To generalize the intended target to other relatable targets, this assay endpoint is annotated to the esterase intended target family, where the subfamily is lipase.
A total of 1060 chemcials from the ToxCast library were tested in eight-point concentration-response experiments. Cell culture and cytotoxicity assays were conducted at Thermo Fisher Scientific's Custom Services facility (Madison, WI). A single lot of human HepaRG cells (Thermo Fisher Scientific, Frederick, MD) was used for the cell culture experiments. 96-well format collagen type I coated plates of human HepaRG cells were prepared using established methods. Briefly, cryopreserved HepaRG cells were thawed, plated at a density of approximately 100,000 cells/well in HepaRG Thaw, Plate, and General Purpose media (HPRG770, Thermo Fisher Scientific), and incubated for 48 hours. 0.5% DMSO was selected as vehicle control to balance the requisite need of DMSO in HepaRG cultures to maintain differentiation (for example, baseline metabolism, proportions of hepatocytes vs. cholangiocytes), while enabling further hepatic receptor pathway activation (for example, PXR and CAR) in response to chemical exposure. 48 hours after plating, the culture medium was replaced with HepaRG Serum-Free Incudtion Media. Cells were exposed to each test chemical in duplicate and maintained in CO2 incubators for another 48 hours. Chemical plates were thawed to room temperature and 200x concentrations of treatment groups were prepared. 8-point conentration-reponse curves were made with the highest exposure at 100 uM, followed by half-log dilutions, all in 0.5% DMSO. Each test plate contained variouse controls, induction positive controls (1mM phenobarbital), cytotoxicity positive controls ([…] aflatoxin B1), vehicle controls (0.5% DMSO), and total lysis controls (0.5% DMSO). Cell morphology images were taken using an Essen IncuCyte FLR automated microscope, with six 96-well plates imaged in about 24 minutes. Images were captured and exported and JPEG files. Spent culture media was transfered to black-well plates for the LDH assay, and remaining media was sorted at -80 C for later use. Cells were treated with RLT buffer and frozen until shipped for gene expression analysis. Total RNA was isolated from the cell suspension in 75 uL of Buffer RLT (Qiagen, Germantown, MD 20874) by Quintiles/Expression Analysis (Durham, NC) using a custom isolation procedure. Total RNA from each plate well was transferred to a preamplification plate. Fluidigm's 96.96 Dynamic ArrayTM (Fluidigm, Amsterdam, the Netherlands) technology was used for gene expression analyses by quantitative reverse transcription polymerase chain reaction (qRT-PCR, performed by Quintiles/Expression Analysis, Durham, NC)89. Standard TaqManTM Assays (Applied Biosystems/ThermoFisher Scientific, Foster City, CA) were used to assess the expression of 93 genes selected based on their selectivity and sensitivity to important hepatic receptors known to be modulated by environmental chemicals; importance in human hepatocyte functionality; and hepatotoxicity. […]

AC50, active:
N=C(N)c1ccc(OCCCCCOc2ccc(C(=N)N)cc2)cc1 3.64 µM
Cc1[nH]nc2c1N=C(c1ccccc1Cl)c1cc([N+](=O)[O-])ccc1N2 11.2 µM
CCCCCCCCCCCCOS(=O)(=O)O 80.4 µM
CS(=O)(=O)c1ccc([C@@H](CC2CCCC2)C(=O)Nc2cnccn2)cc1Cl 86.9 µM
CCCCc1oc2ccccc2c1C(=O)c1cc(I)c(OCCN(CC)CC)c(I)c1 55.7 µM
O=C(CCCN1CCC(O)(c2ccc(Cl)cc2)CC1)c1ccc(F)cc1 84.9 µM

outcome, inactive:
OCC(CO)(CBr)CBr
O=C1NS(=O)(=O)c2ccccc21
CN(C)CCOC(c1ccccc1)c1ccccc1
CCCCC(CC)C(=O)O (stereo unspecified)
CCCCCCCCCCCCCCC
O=C(c1ccccc1)c1ccccc1
CC(=O)Nc1ccc(O)cc1
CCC(C)c1ccccc1O (stereo unspecified)
CCCCC=O
CN(Cc1cnc2nc(N)nc(N)c2n1)c1ccc(C(=O)N[C@@H](CCC(=O)O)C(=O)O)cc1
